DT40 TDP1 no CPT: qHTS for Inhibitors of human tyrosyl-DNA phosphodiesterase 1 (TDP1): qHTS in cells in absence of CPT; AID 686978, 2013; Potency, µM (titrated, usually from 46.2 µM), without a hit: top-dose activity change, negative = growth inhibition, usual class: inhibitors; 420,000 tested, 15% active; DT40 Tdp1-/- hTDP1 cells, no CPT, ATP luminescence, 48 h; also: potency is read from the fitted curve at half-maximal effect; nearly all actives have a fitted effect of over 55% in size
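Chicken DT40 Tdp1-/- cells complemented with human TDP1, screened without camptothecin (DMSO vehicle only), 400 cells/well. Compounds pin-transferred, cells incubated at 37 °C for at least 48 hr. Growth read as ATP-dependent luminescence (CellTiter-Glo, 30 min at RT).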
HT1080 IDH1KD tx: qHTS for induction of synthetic lethality in tumor cells producing 2HG: qHTS for the HT-1080-IDH1KD cell line; AID 686971, 2013; Potency, µM (series often up to 46.1 µM), inactives show at the highest dose activity, negative = toxicity, hits mostly cytotoxic; HT-1080 IDH1 knockdown viability, ATP luminescence, 48 h; 360,000 tested, 2% active;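 also: potency is read from the fitted curve at half-maximal effect; 0% = DMSO wells and -100% = cell-free medium wells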
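% activity derives from luminescence (CellTiter-Glo), normalised to DMSO and no-cell wells. HT-1080-IDH1KD cells, 750/well, had 48 h compound exposure at 37 °C.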
IL1B secr inh: qHTS for Inhibitors of Inflammasome Signaling: IL-1-beta AlphaLISA Primary Screen. AID 743279, 2014. 360,000 tested, 4.7% active. activity change, % at 57.5 µM. THP-1 LPS/ATP IL-1B secretion, AlphaLISA, 16 h; stronger effect = lower value; in the data active = activity change below about -50%; inconclusive = mostly about -30% to -49%
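Secreted IL-1B measured by AlphaLISA bead assay after 16 h compound exposure of THP-1 cells; compounds (final up to 57.5 uM) added 1 h before LPS (250 ng/mL) and ATP (1.25 mM) stimulation; lower signal means less secretion.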
TDP1 cell CPT: qHTS for Inhibitors of human tyrosyl-DNA phosphodiesterase 1 (TDP1): qHTS in cells in presence of CPT; chicken DT40 Tdp1-/-;hTDP1 cells + 20 nM CPT, ATP luminescence, 48 h; Potency, µM (titrated, usually from 46.2 µM), without a hit: at the highest dose activity change, negative = growth inhibition, actives largely listed as inhibitors; 420,000 tested, 12% active; also: potency is read from the fitted curve at half-maximal effect; nearly all actives have a fitted effect of over 55% in size
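Chicken DT40 Tdp1-/- cells stably complemented with human TDP1 were seeded at 400 cells/well in medium containing 20 nM camptothecin, exposed to pin-transferred compounds, and grown at 37 °C for at least 48 hr. Viability was read as ATP luminescence.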
HT1080NT lethal: qHTS for induction of synthetic lethality in tumor cells producing 2HG: qHTS for the HT-1080-NT fibrosarcoma cell line. HT-1080-NT fibrosarcoma viability, CellTiter-Glo ATP luminescence, 48 h. Potency, µM (top dose mostly 46.1 µM), for inactives: at the highest dose activity, negative = less viability, actives largely listed as cytotoxic. AID 686970, 2013. 360,000 tested, 1.6% active;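 also: NT is the 2HG producing partner of a matched IDH1 knockdown line; potency is read from the fitted curve at half-maximal effect; 0% = DMSO-treated cells and -100% = media-only wells without cells; nearly all actives have a fitted effect of over 55% in size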
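HT-1080-NT fibrosarcoma cells (2HG-overproducing), 750 cells/well in RPMI with 5% FBS, dosed after 2 h and incubated 48 h at 37C. CellTiter-Glo luminescence normalized to DMSO and no-cell wells; concentration-response curves fitted and classed.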
* marks the source's active call; other numbers are inactive results; i = inactive; ? = inconclusive; nt = not tested or not shown; [ ] = another dose, or the depositor's remark. In the library only some 19% were active in any assay of this set; here they are far more common. Unless noted, calls follow the shape of the dose curve; as a rule, active = well fitted curve in the direction sought with a large enough effect; inconclusive = small, poorly fitted or top-dose-only effect, or another doubt; inactive = no such curve, though single readings can be large; an effect the other way counts as inactive or inconclusive. Unless noted, % is scaled to controls: 0 for no effect and ±100 for the full control effect.

SMILES	DT40 TDP1 no CPT	HT1080 IDH1KD tx	IL1B secr inh	TDP1 cell CPT	HT1080NT lethal
CCS(=O)(=O)c1ccc2oc(Nc3cc(C)cc(C)c3)nc2c1	?	-22%	-10	?	3%
Cc1ccc(NC(=O)CN2C(=O)CSc3ccc(S(=O)(=O)N4CCCCC4)cc32)cc1	-13%	?	-89*	?	-3%
O=C(CN1C(=O)CSc2ccc(S(=O)(=O)N3CCCC3)cc21)Nc1cccc(Cl)c1	23µM*	nt	nt	?	nt
Cc1cscc1-c1ccc(C(=O)Nc2c(C)cccc2C)o1	4.6µM*	?	?	3.7µM*	-29%
COc1ccc(NC(=O)CN(c2ccc(C)cc2)S(=O)(=O)c2cccs2)cc1OC	-2%	nt	nt	2%	nt
CC(NC(=O)c1ccc([N+](=O)[O-])o1)C1CC2CCC1C2 (stereo unspecified)	?	?	-92*	21µM*	?
O=C(Nc1cccc(-c2nnc(-c3ccco3)o2)c1)c1ccccc1	?	-3%	-78*	?	-23%
C/C(CC1CC(C)(C)OC1=O)=N\NC(N)=S (stereo unspecified)	-8%	8%	5	27%	3%
COc1c(C)cc(C(=O)C2CCCN(C(=O)c3cc(C)n(C)n3)C2)cc1C (stereo unspecified)	?	-16%	26	?	-4%
COc1ccc(N(CC(=O)N2CCN(Cc3ccccc3)CC2)S(C)(=O)=O)c(OC)c1	13µM*	12%	0	?	10%
Cn1nc([N+](=O)[O-])nc1S(C)(=O)=O	4.6µM*	16µM*	-101*	4.6µM*	16µM*
O=c1[nH]/c(=C/c2ccc3c(c2)OCO3)c(=O)[nH]/c1=C\c1ccc2c(c1)OCO2	-27%	nt	nt	-5%	nt
Cc1cccc(N2CC(C(=O)Nc3nnc(SCc4ccccn4)s3)CC2=O)c1 (stereo unspecified)	-3%	5%	54	-15%	2%
O=C1c2ccccc2-c2onc3c(NCCO)cc(NC4CCCCC4)c1c23	?	nt	nt	18µM*	nt
CCc1noc(C)c1C(=O)N1CC(C)SC1=Nc1ccc(Cl)cc1 (stereo unspecified)	-28%	-6%	-5	-19%	-9%
O=C(NCc1ccccn1)c1cc(-c2ccccc2Cl)nc2ccccc12	-14%	9%	8	-6%	5%
CCNC(=S)N=Nc1c(O)n(Cc2ccc(Cl)cc2)c2ccccc12	?	?	-5	16µM*	?
OCc1nc2ccccc2n1CC(O)Cn1ccc2ccccc21 (stereo unspecified)	13µM*	-8%[9.24 µM]	-5	16µM*	-20%
FC(F)(F)c1cc(Cl)c2nc(-c3ccco3)c(Cc3ccccc3C(F)(F)F)n2c1	15µM*	?	0	?	-8%
O=C(Nc1cccc(-c2nnc(-c3ccco3)o2)c1)C(c1ccccc1)c1ccccc1	16µM*	-21%	-21	?	-2%
CCC1=C(Nc2ccccc2)COC1=O	?	-6%	-9	-3%	-1%
Cc1ccc(Cl)cc1N1CCN(C(=O)COc2ccc3c(c2)CCC3)CC1	21µM*	?	-72*	-4%	?
Cc1cc(C)cc(NC(=O)COC(=O)c2n[nH]c3ccccc23)c1	-11%	?	0	-7%	-19%
Cc1ccc2nc(N3CCN(c4ccccc4)CC3)c3nnnn3c2c1	-18%	nt	nt	-22%	nt
CCOC(=O)[C@]12CCCC=C1N(Cc1ccco1)C(=O)[C@H](CC(=O)N1CCCCC1)C2	?	5%	22	?	26%
COc1ccc(C(=O)N2CC3(C)CC2CC(C)(C)C3)cc1 (stereo unspecified)	?	-2%	-28	?	-7%
COc1ccc(-n2c(CN3CCN(c4ccccn4)CC3)nc3ccc([N+](=O)[O-])cc3c2=O)c(OC)c1	21µM*	0%	-23	?	-1%

Source: PubChem
